In PubChem BioAssay AID1345083 (National Center for Advancing Translational Sciences (NCATS), 2018):
Screen size: about 94,000 compounds; about 6,200 (6.6%) were called active. About 31% were inconclusive and are not listed. Calls follow the shape of the dose curve; as a rule, active = well fitted inhibition curve with a large enough effect; inconclusive = small, poorly fitted or top-dose-only effect; inactive = flat fitted curve, though single readings scatter. The sample as a whole holds a higher share of actives than the screen did.

Experiment: Cytotoxic Profiling in HEK 293 Cell Line of Diverse Libraries Using Quantitative High-Throughput Screening; also: nearly all actives have a fitted effect of over 60% in size
Settings: HEK 293 viability, ATP luminescence (CellTiter-Glo), 48-72 h; series mostly up to 115 µM; activity change, negative = cytotoxicity: at the top concentration
Text: Cell-based phenotypic screening is a commonly used approach to discover biological pathways, novel drug targets, chemical probes and high-quality hit-to-lead molecules. Many hits identified from high-throughput screening campaign are ruled out through a series of follow-up potency, selectivity/specificity, and cytotoxicity assays. Prioritization of molecules with little or no cytotoxicity for a more in-depth downstream evaluation influence the future direction of projects, so cytotoxicity profiling of the screening libraries at early stage is essential for increasing the likelihood of candidate success. In this study, we analyzed results from a cell-based cytotoxicity screening campaign, comprising nearly 10,000 compounds in NCATS annotated libraries, and over 100,000 compounds in a diversity library, evaluated in four normal cell lines (HEK 293, NIH 3T3, CRL-7250 and HaCat) and a cancer cell line (KB 3-1, a HeLa subline) with overall screening outcomes, hit rates, pan-activity and selectivity. For the annotated library, we also examined the primary targets and mechanistic pathways regularly associated with cell death. To our knowledge, this is the first study to use high-throughput screening to profile large libraries for cytotoxicity assessment in both normal and cancer cell lines. In summary, the results generated here constitutes a valuable resource for the scientific community and provides insight on identifying cytotoxic compounds with particular mechanisms of action, and prioritizing compounds with suitable cytotoxicity profile for further evaluation.
HEK 293 cells were seeded into white 1536-well plates using a Multidrop Combi peristaltic dispenser (ThermoFisher, Waltham, MA) at a density of 250 cells/well in 5 uL of medium respectively. A pintool (Kalypsys) was used to transfer 23 nL of compound solution to the 1536-well assay plates. After 48 or 72 hr incubation at 37 degree Celsius, 5% CO2 and 95% humidity, 2.5 uL of CellTiter-Glo (Promega) was dispensed into each well using a dispenser (Aspect Automation, St. Paul, MN) with solenoid valves (Lee Valves, Westbrook CT). Plates were left at room temperature for 10 min before imaging the ATP-coupled luminescence using a ViewLux microplate imager (PerkinElmer, Waltham, MA).
% is scaled to controls: 0 for no effect and ±100 for the full control effect; potency is read from the fitted curve at half-maximal effect.

| Compound | outcome | Potency | activity change, negative = cytotoxicity |
| --- | --- | --- | --- |
| COc1ccccc1-c1cc([C@H]2CN3CC[C@H]2C[C@@H]3CNC(=O)c2ccco2)nc(C)n1 |  |  | -23.8% [at 172 µM] (inactive) |
| COc1ccc(-c2cc([C@H]3CN4CC[C@H]3C[C@@H]4CNC(=O)C3CC3)n(C)n2)cc1OC |  |  | -9.12% [at 172 µM] (inactive) |
| CCCCOC(=O)N1C[C@H](C(=O)OCC)[C@H]2c3ccccc3N(C)C(=O)[C@]21C |  |  | -18.1% [at 57.5 µM] (inactive) |
| COCC(=O)NC[C@H]1C[C@@H]2CCN1C[C@@H]2CN1CCN(C)CC1 |  |  | -12.1% [at 172 µM] (inactive) |
| CC(=O)NCCNC(=O)[C@H]1CN2CCC1C[C@@H]2Cn1cc(-c2ccc(C(C)(C)C)cc2)nn1 (some centres undefined) |  |  | -3.54% (inactive) |
| Nc1cccc(-c2cn(C[C@H]3CC4CCN3C[C@@H]4C(=O)NCc3ccc(F)cc3)nn2)c1 (some centres undefined) |  |  | -7.43% [at 172 µM] (inactive) |
| CN(CCc1ccccn1)C[C@H]1CN2CC[C@H]1C[C@@H]2CNC(=O)c1ccccc1 |  |  | -30% [at 172 µM] (inactive) |
| Cn1nc(-c2cccs2)cc1[C@H]1CN2CC[C@H]1C[C@@H]2CNC(=O)CCCC(=O)O | inactive [at 172 µM] |  |  |
| O=C(Nc1ccc2n(c1=O)C[C@H]1C[C@@H]2CN(C(=O)c2ccccn2)C1)c1ccc(F)cc1 |  |  | -3.73% [at 172 µM] (inactive) |
| COc1ccc(C(=O)NC[C@H]2C[C@@H]3CCN2C[C@@H]3c2cc(-c3ccccc3)nn2C)cc1 |  | 89.1 µM (active) |  |
| Cn1nc(-c2ccc(F)cc2)cc1[C@H]1CN2CC[C@H]1C[C@@H]2CNCc1ccccn1 |  | 63.1 µM (active) |  |
| CCCSc1ncc(CN2CC[C@H]3CNC[C@H]32)cn1 |  |  | -10.3% (inactive) |
| CNC1CCOCC1 | inactive [at 287 µM] |  |  |
| O=C(Nc1ccccc1)[C@H]1CN2CCC1C[C@@H]2Cn1cc(CO)nn1 (some centres undefined) |  |  | -2.81% [at 172 µM] (inactive) |
| O=C([C@H]1CN2CCC1C[C@@H]2Cn1cc(CCO)nn1)N1CCCC1 (some centres undefined) | inactive [at 172 µM] |  |  |
| C=C[C@H]1CN2CC[C@H]1C[C@@H]2CNC(=O)c1ccc(C(F)(F)F)cc1 |  |  | -7.78% [at 172 µM] (inactive) |
| COc1ccccc1-c1cc([C@H]2CN3CC[C@H]2C[C@@H]3CNC(C)=O)n(C)n1 |  |  | -4.81% [at 172 µM] (inactive) |
| CC(C)N1C[C@@H]2OCC(=O)N(Cc3cccnc3)[C@@H]2C1 |  |  | -2.45% [at 230 µM] (inactive) |
| FC(F)(F)CN1C2CCC1CN(c1cccc(Cl)n1)C2 | inactive |  |  |
| C#CCN1C(=O)[C@@H]2[C@H](c3ccccc31)[C@@H](C(=O)OCC)[C@@H](c1ccccc1)N2C(=O)COC |  | 44.7 µM (active) |  |
| CC(=O)Nc1ccc(-c2ccc3n(c2=O)C[C@H]2C[C@@H]3CN(C3CCN(C)CC3)C2)cc1 |  |  | -24.1% [at 172 µM] (inactive) |
| Cc1ccc(C(=O)NC[C@H]2C[C@@H]3CCN2C[C@@H]3c2cc(-c3ccco3)nc(C)n2)cc1 |  | 79.4 µM (active) |  |
| COc1ccccc1-c1cc([C@H]2CN3CC[C@H]2C[C@@H]3CNC(=O)c2ccco2)n(C)n1 |  |  | 4.65% [at 172 µM] (inactive) |
| Cc1nc(-c2ccc(C(F)(F)F)cc2)cc([C@H]2CN3CC[C@H]2C[C@@H]3CNC(=O)c2ccco2)n1 |  | 20 µM (active) |  |
| O=C(NC[C@H]1C[C@@H]2CCN1C[C@@H]2CN1CCC(Cc2ccccc2)CC1)c1ccco1 |  |  | -25.4% [at 172 µM] (inactive) |
| COc1ccccc1-c1ccc(N2CC3CC(C2)c2cccc(=O)n2C3)nn1 (centres undefined) |  |  | 1.75% (inactive) |
| COc1ccc(CC(=O)N2C[C@@H]3CC[C@H](C2)N(CC2CCC2)C3)c(OC)c1 |  |  | -22.9% (inactive) |

| Compound | outcome | Potency | activity change, negative = cytotoxicity |
| --- | --- | --- | --- |
| C=CCN(C)C[C@H]1CN2CC[C@H]1C[C@@H]2CNC(=O)Nc1cccc(SC)c1 |  | 63.1 µM (active) |  |
| Cc1nc(-c2ccccc2)cc([C@H]2CN3CC[C@H]2C[C@@H]3CNC2CCOCC2)n1 |  | 31.6 µM (active) |  |
| C[S+](=O)([O-])N1CCC2(CC1)CC(c1cccnc1)=NO2 |  |  | 0.463% (inactive) |
| O=C(COc1ccccc1)N1C[C@@H]2C[C@H](C1)c1c(-c3ccccc3F)ccc(=O)n1C2 |  |  | -23.1% [at 172 µM] (inactive) |
| O=C(Nc1ccc(Cl)cc1)N1C[C@@H]2C[C@H](C1)c1c(-c3ccccc3F)ccc(=O)n1C2 |  |  | -4.3% (inactive) |
| Cc1ccc([C@@H]2CN(Cc3ncc[nH]3)[C@@H]3C4CCN(CC4)[C@@H]32)cc1 |  |  | 3.55% (inactive) |
| CN(C)[C@@H]1CN(C(=O)Cc2ccc(F)cc2)C[C@H]1CO | inactive |  |  |
| CCNC(=O)N1CC2CN(C(C)C)CC(C1)O2 |  |  | -6.72% (inactive) |
| Cn1cccc1CN1CCC2(COc3ccncc3[S+](=O)([O-])N2)C1 (centres undefined) |  |  | -7.93% (inactive) |
| CN(Cc1ccccc1)C[C@H]1CN2CC[C@H]1C[C@@H]2CNC(=O)Nc1cccc(C#N)c1 |  | 89.1 µM (active) |  |
| CC(C)NC(=O)NC[C@H]1C[C@@H]2CCN1C[C@@H]2CN1CCCC1 |  |  | 2.65% [at 172 µM] (inactive) |
| Cn1nc(-c2cccs2)cc1[C@H]1CN2CC[C@H]1C[C@@H]2CNC(=O)Nc1ccccc1 |  | 112 µM (active) |  |
| O=C([C@H]1CN2CCC1C[C@@H]2Cn1cc(-c2ccccc2)nn1)N1CCOCC1 (some centres undefined) |  |  | 0.574% [at 172 µM] (inactive) |
| O=S1(=O)NCC2(CCN(Cc3ccc(Cl)s3)C2)Oc2ncccc21 (centres undefined) | inactive |  |  |
| CC[C@H]1CN2CC[C@H]1C[C@@H]2CNCc1cccc(C#N)c1 |  |  | -0.0855% [at 230 µM] (inactive) |
| Cn1cc(CN2CCN3C(=O)N(c4ccccn4)C[C@H]3C2)cn1 | inactive [at 172 µM] |  |  |
| COCC1CN(Cc2ccsc2)CC12CCNCC2 (centres undefined) |  |  | -27.7% (inactive) |
| CN1C[C@H]2CN(Cc3cnn(C)c3)CCN2C1=O |  |  | -15.1% [at 230 µM] (inactive) |
| CN(C)C(=O)[C@H]1CN2CCC1C[C@@H]2Cn1cc(-c2ccc(-c3ccccc3)cc2)nn1 (some centres undefined) |  |  | -17.4% [at 172 µM] (inactive) |
| O=C(NC[C@H]1C[C@@H]2CCN1C[C@@H]2CN1CCN(c2ncccn2)CC1)c1ccc(C(F)(F)F)cc1 |  |  | -17.4% (inactive) |
| COc1cccc(C(=O)N2CCC3(CC2)NCc2ccccc2-n2ccnc23)c1 |  |  | -24.7% (inactive) |
| COc1ccc(-c2cc([C@H]3CN4CC[C@H]3C[C@@H]4CNC(=O)c3ccccc3)n(C)n2)cc1OC |  |  | -10.2% (inactive) |
| Cc1nc(-c2ccccc2)cc([C@H]2CN3CC[C@H]2C[C@@H]3CNC2CCN(C)CC2)n1 |  | 28.2 µM (active) |  |
| CC1=NOC2(CCN(Cc3c[nH]c4ccccc34)CC2)C1 |  |  | 4.67% [at 172 µM] (inactive) |
| Cc1ccccc1-c1ccc2n(c1=O)C[C@H]1C[C@@H]2CN(C(=O)CSCC(=O)O)C1 |  |  | -1.03% [at 172 µM] (inactive) |
| CCCCc1cn(C[C@H]2C[C@@H]3CCN2C[C@@H]3C(=O)NCCNC(C)=O)nn1 |  |  | -2.52% [at 172 µM] (inactive) |
| CC[C@H]1CN2CC[C@H]1C[C@@H]2CNC(=O)c1ccc(N(C)C)cc1 |  |  | 4.54% [at 172 µM] (inactive) |
